Assay outcomes from PubChem BioAssay.
In the library only some 18% were active in any assay of this set; here they are far more common.
IL-1B inflam inh: blocks inflammasome-driven IL-1 beta release | hit rate 4.7% among 360,000 | AID 743279 | THP-1 LPS/ATP IL-1B secretion, AlphaLISA, 16 h; hits give low values | activity change, % at 57.5 µM; in the data active = activity change below about -50%; inconclusive = mostly about -30% to -49%; note: % is set by controls: 0 for no effect and ±100 for the full control effect
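Secreted IL-1B measured by AlphaLISA bead assay after 16 h compound exposure of THP-1 cells; compounds (final up to 57.5 uM) added 1 h before LPS (250 ng/mL) and ATP (1.25 mM) stimulation; lower signal means less secretion.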
TDP1 block: inhibitors of human tyrosyl-DNA phosphodiesterase TDP1; Q9NUW8; recombinant TDP1, AlphaScreen DNA substrate cleavage; hit rate 0.28% among 350,000; Potency, µM (series often up to 130 µM), without a hit: at the top dose activity change, negative = inhibition, actives largely listed as inhibitors; note: potency is the fitted concentration of half-maximal effect; % is set by controls: 0 for no effect and ±100 for the full control effect; nearly all actives have a fitted effect of over 40% in size
Target sequence (Q9NUW8 whole entry, looked up): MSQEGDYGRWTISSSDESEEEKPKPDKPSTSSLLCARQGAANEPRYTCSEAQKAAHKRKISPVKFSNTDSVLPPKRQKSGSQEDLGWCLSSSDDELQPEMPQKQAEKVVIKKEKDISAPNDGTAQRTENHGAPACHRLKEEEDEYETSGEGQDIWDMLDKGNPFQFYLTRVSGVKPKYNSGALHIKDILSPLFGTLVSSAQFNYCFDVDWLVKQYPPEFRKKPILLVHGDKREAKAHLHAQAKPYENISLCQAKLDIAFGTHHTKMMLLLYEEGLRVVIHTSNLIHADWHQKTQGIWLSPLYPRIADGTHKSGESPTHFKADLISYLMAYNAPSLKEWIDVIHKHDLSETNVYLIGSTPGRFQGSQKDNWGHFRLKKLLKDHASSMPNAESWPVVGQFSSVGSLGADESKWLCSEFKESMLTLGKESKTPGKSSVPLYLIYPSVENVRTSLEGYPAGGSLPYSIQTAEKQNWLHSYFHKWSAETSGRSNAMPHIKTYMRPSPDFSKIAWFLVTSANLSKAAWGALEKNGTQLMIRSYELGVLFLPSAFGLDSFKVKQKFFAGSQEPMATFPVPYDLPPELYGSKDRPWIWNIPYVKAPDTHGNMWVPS
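Steps: enzyme plus compound, 15 min RT; add biotin/phosphotyrosine-FITC oligonucleotide (15 nM final), react 5 min; add donor/acceptor beads (10 ug/ml final), 10 min; read AlphaScreen. Tdp1 at 1 nM final.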
HepG2 viability: kills HepG2 cells in TGF-b inhibitor counter-screen. HepG2 CAGA-GFP viability, ATP luminescence, 18 h. hit rate 0.76% among 410,000. Potency, µM (top dose mostly 46.1 µM), for the others: at the highest dose activity change, negative = cytotoxicity, actives largely listed as cytotoxic; note: potency is the fitted concentration of half-maximal effect
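CellTiter-Glo luminescence gave cytotoxicity after 18 hours at 37 degrees C. The cells were HepG2 CAGA-GFP in 1% FBS DMEM, stimulated with 500 pg/mL TGF-beta after compound addition. %Activity was normalised to no-cell wells (complete cell-killing) and DMSO (no toxicity), and curves were fitted and classified.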
TGFb SMAD3 inh: TGF-b pathway inhibition. HepG2 CAGA-GFP TGF-b/SMAD3 reporter, GFP fluorescence, 18 h; TGF-beta stimulated, 500 pg/mL final. Potency, µM (top dose mostly 46.1 µM), for the others: at the highest dose activity, negative = inhibition, most hits filed as inhibitors. hit rate 1.2% among 410,000; note: potency is the fitted concentration of half-maximal effect; % is set by controls: 0 for no effect and ±100 for the full control effect; nearly all actives have a fitted effect of over 65% in size
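Cell-based qHTS in HEPG2 carrying a CAGA-GFP Smad reporter; compounds added before 500 pg/mL final TGF-beta, 18 h incubation at 37 degrees C, GFP fluorescence quantified per cell by imaging cytometry.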
DT40 TDP1 CPT: growth inhibition of DT40 Tdp1-/-;hTDP1 cells with camptothecin (screen for TDP1 inhibitors) | chicken DT40 Tdp1-/-;hTDP1 cells + 20 nM CPT, ATP luminescence, 48 h | Potency, µM (top dose mostly 46.2 µM), for inactives: at the top dose activity change, negative = growth inhibition, most hits filed as inhibitors | hit rate 12% among 420,000; note: potency is the fitted concentration of half-maximal effect; % is set by controls: 0 for no effect and ±100 for the full control effect; nearly all actives have a fitted effect of over 55% in size
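Chicken DT40 Tdp1-/- cells stably complemented with human TDP1 were seeded at 400 cells/well in medium containing 20 nM camptothecin, exposed to pin-transferred compounds, and grown at 37 °C for at least 48 hr. Viability was read as ATP luminescence.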
TDP1 cell noCPT: qHTS for Inhibitors of human tyrosyl-DNA phosphodiesterase 1 (TDP1): qHTS in cells in absence of CPT; DT40 Tdp1-/- hTDP1 cells, no CPT, ATP luminescence, 48 h; Potency, µM (titrated, usually from 46.2 µM), for inactives: at the highest dose activity change, negative = growth inhibition, hits mostly inhibitors; hit rate 15% among 420,000; note: potency is the fitted concentration of half-maximal effect; % is set by controls: 0 for no effect and ±100 for the full control effect; nearly all actives have a fitted effect of over 55% in size
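Growth kinetics read by CellTiter-Glo luminescence after ≥48 hr at 37 °C. Cells: DT40 Tdp1-/- stably carrying human TDP1, 400 per well, compound exposure in the absence of CPT (DMSO vehicle).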
An asterisk follows results filed as active; ? = inconclusive; · = not tested or not shown; ! = not active in a repeat; [ ] = dose if it differs, or a comment. Unless noted, calls come from the whole dose curve; as a rule, active = well fitted curve in the direction sought with a large enough effect; inconclusive = small, poorly fitted or top-dose-only effect, or another doubt; inactive = no such curve, though single readings can be large; an effect the other way counts as inactive or inconclusive.

SMILES	IL-1B inflam inh	TDP1 block	HepG2 viability	TGFb SMAD3 inh	DT40 TDP1 CPT	TDP1 cell noCPT
O=C1C(Oc2ccccc2)C(c2cccs2)N1Cc1ccc2c(c1)OCO2 (configuration not stated)	-4	-8%	-37%	?	-15%	-29%
COc1ccccc1C(=O)Nc1ccccc1N1CCN(C(=O)c2ccc(Cl)cc2)CC1	-13	2%	3%	-22%	15µM*	16µM*
CCc1ccc(C(O)(CC)C(CN2CCOCC2)c2ccccc2)cc1 (configuration not stated)	-20	·	-21%	-13%	?	?
CCCCc1nn2c(=O)cc(COC(=O)c3cccc(NC(=O)c4cccs4)c3)nc2s1	·	9%	-7%	5%	-7%	-25%
COc1cc(=O)n2c(c1C(=O)NC(C)c1ccco1)CCN(C(=O)c1cc(C)cc(C)c1)CC2 (configuration not stated)	·	·	·	·	2%	-1%
CNC(=O)c1cc(Oc2ccc(NC(=O)Nc3ccc(Cl)c(C(F)(F)F)c3)cc2)ccn1	-102*	3%	16µM*!	?	21µM*	23µM*
COCCn1c(=O)cnc2cnc(Nc3cccc(OC)c3)nc21	·	·	·	·	9.2µM*	?
COCCNC(=S)N/N=C(\C)c1cc2ccccc2o1	12	5%	1%	22%	?	18µM*
Cc1nn(-c2ccccc2)c(C)c1C(=O)NCCc1ccccc1	-26	·	-14%	3%	-8%	-12%
O=C(NNC(=O)c1cccc(S(=O)(=O)Nc2ccccc2F)c1)c1ccncc1	22	·	9%	6%	-26%	-1%
COc1ccc(C(C)=O)cc1Cn1c(C)c(C(=O)NC2CC2)sc1=O	-8	·	-1%	-16%	-1%	6%
COc1cccc(C(c2nnnn2CCc2ccccc2)N2CCN(c3ccccc3)CC2)c1OC (configuration not stated)	-20	2%	-33%	-9%	?	?
CCOC(=O)C1=C[C@@H](c2ccccc2)N(S(=O)(=O)c2ccc(C)cc2)[C@H]1c1cccc(Cl)c1	12	·	-17%	-21%	?	23µM*
CCCCNc1ccc(/C=C2\C=Cc3ccccc32)cc1	·	·	-28%	-28%	?	?
COc1ccc(S(=O)(=O)N2CCCCC2)cc1NC(=O)C1CC1(Cl)Cl (configuration not stated)	5	·	-5%	-2%	-20%	-24%
CC(C)(C)Nc1nc(C(N)=O)nc(N2CCOCC2)n1	-9	7%	-14%	-19%	?	?
Cc1ccnc(NC(=O)c2cccc(NC(=O)c3ccc(Cl)cc3)c2)c1	-8	·	-18%	-26%	?	21µM*
COc1ccc(-c2ccc(SC)nn2)cc1	-14	5%	7.1µM*	-7%	-29%	?
Cc1cccc(NC(=O)CN2C(=O)COc3ccc(S(=O)(=O)Nc4ccccc4)cc32)c1C	·	6%	-14%	-22%	-22%	-26%
CCOC(=O)c1nc2ccc(C)cc2c2c1C1CC(c3c(Cl)cccc31)N2C(=O)OCc1ccccc1 (configuration not stated)	11	·	-10%	-4%	15µM*	18µM*
O=C(CC1OC(=O)c2ccccc21)Nc1cc(Cl)ccc1N1CCOCC1 (configuration not stated)	0	1%	-5%	-4%	-25%	?
Cc1cc(S(=O)(=O)NCc2ccccc2)ccc1OCC(=O)Nc1cccc([N+](=O)[O-])c1	?	?	1%	-20%	18µM*	21µM*
O=C(NNC1=C(C(=O)C(F)(F)F)CCC1)c1ccc(Br)cc1	37	9%	10µM*	16µM*	?	16µM*
Cc1ccc2oc(=O)cc(CN3CCN(C/C=C/c4ccccc4)CC3)c2c1	8	3%	3%	21%	?	16µM*
Cc1ccc2c(c1)N(CC(=O)Nc1ccccc1F)C(=O)C(C)O2 (configuration not stated)	-1	·	-9%	1%	-24%	-27%
SMILES	IL-1B inflam inh	TDP1 block	HepG2 viability	TGFb SMAD3 inh	DT40 TDP1 CPT	TDP1 cell noCPT
CC(C)(C)SCCNC(=O)c1ccc(Cl)c([N+](=O)[O-])c1	?	-6%	5%	-16%	?	16µM*
O=S(c1cc(Cl)cc(Cl)c1O)c1cc(Cl)cc(Cl)c1O	-67*	3%	·	·	-6%	?
CN(C)c1ccc(C(C(=O)NCC2CCCO2)N(C(=O)c2snc(C(N)=O)c2N)c2ccccc2)cc1 (configuration not stated)	-3	·	2%	9%	?	?
Cc1cc(=O)[nH]c(SCC(=O)N2CCCC2)n1	1	0%	-22%	-30%	1%	4%
Cc1ccc(NS(=O)(=O)c2ccc3c(c2)NC(=O)CCS3)c(Br)c1	64	5%	-20%	?	?	-18%
CCN1CCN(CCCNC(=O)c2cc3c(=O)n(CC)c4ccccc4c3s2)CC1	·	2%	-44%	?	?	?
COc1ccc(-c2nc3scc(CCNS(=O)(=O)c4ccc(F)cc4C)n3n2)cc1	·	5%	-23%	0%	16µM*	16µM*
COc1ccc2c(c1)c1c(c(=O)n(-c3cccc(C)c3)c(=O)n1Cc1cccc(Cl)c1)n2C	·	3%	-22%	34%	7.3µM*	5.8µM*
O=C(Cc1ccc(F)cc1)NO	·	·	·	·	-1%	-24%
Cn1c(=O)c2c(nc(N3CCOCC3)n2Cc2cccc(Br)c2)n(C)c1=O	·	1%	3%	-19%	9.2µM*	5.8µM*
CC(C)C(=O)Nc1ccc(C(=O)c2ccccc2)cc1	-22	2%	-5%	3%	18µM*	21µM*
Brc1ccc2ncnc(NCc3ccccc3)c2c1	?	2%	-10%	?	7.3µM*	8.2µM*
